From PubChem BioAssay (NCATS) come the findings set out here.

Each structure is given as a SMILES string. Inconclusive results are not listed. Entries that show only a call come without a potency. The source made the active and inactive calls. The call rests on the fitted dose curve; in most records, active means well fitted inhibition curve with a large enough effect; inconclusive means small, poorly fitted or top-dose-only effect; inactive means no such curve, though single readings can be large or run the other way.
Potency means the concentration at half of the fitted maximal effect.

The assay is described as follows: qHTS assay for measurement of the activity of small molecule inhibitors on Zika virus induced Caspase-3 activity in human iPSC derived neural progenitor cells (hNPCs) (AID 1224857). Further: nearly all actives have a fitted effect of over 65% in size. Particulars: hNPCs ZIKV-induced caspase-3/7, Caspase-Glo luminescence, 6 h; series mostly up to 45.7 µM. An excerpt:
National Center for Advancing Translational Sciences [NCATS]
Johns Hopkins University School of Medicine
Increase in the Caspase-3 activity indicates an activation of apoptosis cell death pathway caused by Zika virus infection in certain types of neuronal cells including human neural progenitor cells (hNPCs), astrocytes, and astrocytoma cell line (SNB-19). This cell-based caspase-3 activity assay measures the increased caspase-3 activity in the human iPSC derived neural progenitor cells (hNPCs) after a 6-hour Zika virus infection with a luminescence readout. A decrease in the luminescence signal in this assay by small molecule treatment indicates an inhibitory effect of that small molecule on the Zika virus induced caspase-3 activity that may correlate with its effect on reduction of Zika virus caused cell death.
The medium for hNPCs consists of DMEM/F12, N2 supplement (ThermoFisher, Cat.# 17502048), NEAA (ThermoFisher, Cat. # 11140050), 2 ug/ml heparin, 2 uM cyclopamine, and B27 (ThermoFisher, Cat. # 17504044). A Caspase-Glo 3/7 assay kit (catalog number G8092; Promega, Madison, WI) was used to detect caspase-3 activity induced by Zika virus infection in human cells. The reagent mixture was reconstituted as described in the protocol from the manufacturer. Polystyrene tissue culture treated and PDL coated white plates were obtained from Greiner Bio-One (Monroe, NC). Cells were seeded in 384- or 1536-well assay plates and cultured at 37 C with 5% CO2 for 16 to 20 hours. The typical cell seeding density in the 1536-well plate assay is 350 cells/well in 3 ul medium for hNPCs in tissue culture treated plates. Compounds were added to cells and incubated for one hour before addition of ZIKV solution to cells (2 FFU/cell). After incubation at 37 C with 5% CO2 for 6 hours, the reagent mixture of Caspase-Glo 3/7 assay kit was added to each well, followed by incubation at room temperature for 30 minutes. The luminescence intensity of the assay plates was measured using a ViewLux plate reader (PerkinElmer). Data were normalized by using the cell-containing wells without ZIKV as a negative control (0% induction of caspase 3/7 activity) and wells containing ZIKV infected cells (Caspase-3 activity induced) as a positive control (100% induction of caspase 3 activity). The percentage inhibitions of the increased Caspase-3 activity by small molecule inhibitors were then calculated.
On to `C[C@@H](O[C@H]1OCCN(Cc2n[nH]c(=O)[nH]2)[C@@H]1c1ccc(F)cc1)c1cc(C(F)(F)F)cc(C(F)(F)F)c1`, for which the Potency was 8.33 µM (active).

On to `CO[C@H]1/C=C\O[C@@]2(C)Oc3c(C)c(O)c4c(O)c(c(C=NN5CCN(C6CCCC6)CC5)c(O)c4c3C2=O)NC(=O)C(C)=CC=C[C@H](C)[C@H](O)[C@@H](C)[C@@H](O)[C@@H](C)[C@H](OC(C)=O)[C@H]1C`, for which the Potency result is “inactive”.

As to `CS(=O)(=O)c1ccc(C2=C(c3ccccc3)C(=O)OC2)cc1`, the Potency entry was “inactive”.

In the case of `O=C1NC(=O)C(=Cc2ccc(-c3ccc(F)cc3O)o2)S1`, the Potency is 16.6 µM (active).

As for `Nc1nc(Cl)nc2c1ncn2[C@@H]1O[C@H](CO)[C@@H](O)[C@H]1F`, the Potency entry was “inactive”.

Turning to `O=c1[nH]c(=O)n([C@H]2C[C@@H](O)[C@@H](CO)O2)cc1I`, the Potency result was “inactive”.

Regarding `Cc1cc2nc3c(=O)[nH]c(=O)nc-3n(CC(O)C(O)C(O)CO)c2cc1C` (stereo not given), the Potency result is “inactive”.

Consider `O=C(O)c1nc(=O)[nH]c(=O)[nH]1`, for which the Potency result is “inactive”.

Consider `CN1[C@H]2CC[C@H]1CC(OC(=O)c1c[nH]c3ccccc13)C2` (stereo not given in full), for which the Potency entry was “inactive”.

`CN1CCc2c(n(Cc3ccc(C(=O)NO)cc3)c3ccccc23)C1`: the Potency result was “inactive”.

In the case of `OC(c1cc(C(F)(F)F)nc2c(C(F)(F)F)cccc12)C1CCCCN1` (stereo not given), the Potency entry was “inactive”.

`Cc1csc(-c2nnc(Nc3ccc(Oc4ncccc4-c4ccnc(N)n4)cc3)c3ccccc23)c1`: the Potency result is “inactive”.

For the compound `CCCCC[C@H](O)C=C[C@H]1[C@H](O)CC(=O)[C@H]1CC=CCCCC(=O)O`, the Potency entry was “inactive”.

Regarding `C[C@H]1O[C@@H](n2cc(F)c(=O)[nH]c2=O)[C@H](O)[C@H]1O`, the Potency result was “inactive”.

As for `O=c1[nH]nc(OCCCc2ccc(Cl)cc2)c(NCc2cccnc2)c1Br`, the Potency result is “inactive”.

For `C=C[C@@H]1CN2CCC1C[C@@H]2C(O)c1ccnc2ccc(OC)cc12` (stereo not given in full), the Potency result is “inactive”.

Regarding `CNC(=O)[C@H](Cc1ccccc1)NC(=O)[C@H](CC(C)C)[C@H](CSc1cccs1)C(=O)NO`, the Potency result was “inactive”.

As to `CO[C@H]1/C=C\O[C@@]2(C)Oc3c(C)c(O)c4c(O)c(c5c(nc6cc(C)ccn65)c4c3C2=O)NC(=O)C(C)=CC=C[C@H](C)[C@H](O)[C@@H](C)[C@@H](O)[C@@H](C)[C@H](OC(C)=O)[C@H]1C`, the Potency result was “inactive”.

Consider `O=C1NC(=O)C(c2cnc3ccccn23)=C1c1cn2c3c(cccc13)CN(C(=O)N1CCOCC1)CC2`, for which the Potency entry was “inactive”.

Turning to `CC[C@]1(O)C[C@H]2CN(CCC3=c4ccccc4=N[C]3[C@@](C(=O)OC)(c3cc4c(cc3OC)N(C)[C@H]3[C@@](O)(C(N)=O)[C@H](O)[C@]5(CC)C=CCN6CC[C@]43[C@@H]65)C2)C1`, the Potency entry is “inactive”.

On to `CCCCC[C@H](O)C=C[C@H]1[C@H](O)CC(=O)[C@H]1CCCCCCC(=O)O`, for which the Potency entry is “inactive”.

For `COc1c(C)c2c(c(O)c1CC=C(C)CCC(=O)O)C(=O)OC2`, the Potency result is “inactive”.

Turning to `CNC(=O)c1c(-c2ccc(F)cc2)oc2cc(N(CCO)S(C)(=O)=O)c(C3CC3)cc12`, the Potency result is “inactive”.

Regarding `COc1ccc(CCN(C)CCCOc2ccc(S(=O)(=O)c3[nH]c4ccccc4c3C(C)C)cc2)cc1OC`, the Potency result was “inactive”.

On to `O=C(Nc1cccc2c(=O)cc(-c3nn[nH]n3)oc12)c1ccc(OCCCCc2ccccc2)cc1`, for which the Potency result is “inactive”.

As to `Cc1ccc(NC(=O)c2ccc(CN3CCN(C)CC3)cc2)cc1Nc1nc(-c2cccnc2)cs1`, the Potency entry is “inactive”.

`CC=C(C(=CC)c1ccc(O)cc1)c1ccc(O)cc1`: the Potency result is “inactive”.

`Cc1cnc(-c2cc(N3CCN(C(=O)CCS(C)(=O)=O)CC3)ncc2Cl)c(C)c1`: the Potency entry was “inactive”.

For the compound `CO[C@H]1C=CO[C@@]2(C)Oc3c(C)c(O)c4c(O)c(c(C=NN5CCN(C)CC5)c(O)c4c3C2=O)NC(=O)C(C)=CC=C[C@H](C)[C@H](O)[C@@H](C)[C@@H](O)[C@@H](C)[C@H](OC(C)=O)[C@H]1C`, the Potency result is “inactive”.

Consider `Cc1cc(OCCCS(C)(=O)=O)cc(C)c1-c1cccc(COc2ccc3c(c2)OC[C@H]3CC(=O)O)c1`, for which the Potency entry was “inactive”.

Consider `Cc1ccc(S(=O)(=O)OCC(=O)Nc2ccc(C(=O)O)c(O)c2)cc1`, for which the Potency result was “inactive”.

For `COc1cc(N2CCN(C)CC2)ccc1Nc1nc(N)c(C(=O)c2c(Cl)cccc2Cl)s1`, the Potency result was “inactive”.

Turning to `CCNC(=O)CCCC=CC[C@@H]1[C@H](C=CC(O)CCc2ccccc2)[C@@H](O)C[C@@H]1O` (stereo not given in full), the Potency result was “inactive”.

`COc1ccc2c(c1)c(C1=C(c3c[nH]c4ccccc34)C(=O)NC1=O)cn2CCCN(C)C`: the Potency entry is “inactive”.

For `CC1C(=O)OC2C(O)C34C5CC(C(C)(C)C)C36C(OC(=O)C6O)OC4(C(=O)O5)C12O` (stereo not given), the Potency result is “inactive”.

In the case of `CC(C)(F)C[C@H](N[C@@H](c1ccc(-c2ccc(S(C)(=O)=O)cc2)cc1)C(F)(F)F)C(=O)NC1(C#N)CC1`, the Potency entry was “inactive”.

With `CCOc1ccccc1N=Nc1c(C)[nH]n(-c2nc(-c3ccccc3)cs2)c1=O`, the Potency entry is “inactive”.

Consider `C=C1[C@H](n2cnc3c(=O)[nH]c(N)nc32)C[C@H](O)[C@H]1CO`, for which the Potency result was “inactive”.

Regarding `CN[C@H]1[C@@H](O[C@@H]2[C@H](O[C@@H]3[C@@H](O)[C@@H](O)[C@@H](N=C(N)N)[C@@H](O)[C@@H]3N=C(N)N)O[C@H](C)[C@@]2(O)C=O)O[C@@H](CO)[C@@H](O)[C@H]1O`, the Potency result is “inactive”.

Turning to `CC1(C)CC(=O)c2c(C(F)(F)F)nn(-c3ccc(C(N)=O)c(NC4CCC(O)CC4)c3)c2C1` (stereo not given), the Potency result was “inactive”.
